The list is not random: actives were taken first. Their share in the collection is about 27%.
CYP2C9 inh = blocks human cytochrome P450 2C9. P11712. CYP2C9 Supersomes, luciferin-H conversion, luminescence. inhibition, % at 5 µM. 20% of 96,000 active. AID 777;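 active = blocking of liver enzyme CYP2C9 beyond about 50% at 5 µM, limit read from the data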
CYP2C9 activ = activators of human CYP2C9 | P11712 | recombinant CYP2C9, luciferin-H conversion, luminescence; stronger effect = higher value; factor 1 = untreated enzyme, 0 = blocked | activation factor at 5 µM | 1.4% of 96,000 active | AID 1024;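 active = activation factor of 2 or more for CYP2C9 at a 5 µM dose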;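 note: 0 = sulfaphenazole-blocked wells and 1 = vehicle-only wells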
sEH inh = inhibitors of human soluble epoxide hydrolase | recombinant human sEH enzymatic activity assay | inhibition, % at 2 µM | 0.34% of 91,000 active; in the data active = inhibition above about 80%
Target sequence (P34913 whole entry, looked up): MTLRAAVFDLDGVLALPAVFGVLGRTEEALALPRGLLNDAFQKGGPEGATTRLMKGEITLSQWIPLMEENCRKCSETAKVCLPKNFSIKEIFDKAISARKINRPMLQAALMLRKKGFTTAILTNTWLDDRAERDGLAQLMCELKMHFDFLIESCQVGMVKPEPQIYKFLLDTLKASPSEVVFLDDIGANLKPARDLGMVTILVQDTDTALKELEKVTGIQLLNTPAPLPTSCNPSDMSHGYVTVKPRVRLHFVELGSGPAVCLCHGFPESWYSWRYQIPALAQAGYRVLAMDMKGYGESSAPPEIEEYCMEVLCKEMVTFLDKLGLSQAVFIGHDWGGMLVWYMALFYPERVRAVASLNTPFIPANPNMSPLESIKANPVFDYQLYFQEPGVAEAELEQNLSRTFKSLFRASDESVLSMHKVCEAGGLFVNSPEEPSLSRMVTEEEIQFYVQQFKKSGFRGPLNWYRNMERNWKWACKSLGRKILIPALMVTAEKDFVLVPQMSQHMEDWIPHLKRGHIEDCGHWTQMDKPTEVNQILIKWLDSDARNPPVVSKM
CYP2C19 act = cytochrome P450 2C19 (human) activation; P33261; recombinant CYP2C19, luciferin-H EGE luminescence; stronger effect = higher value; 0 = fully inhibited enzyme, 1 = untreated enzyme; activation factor at 5 µM; 96,000 tested, under 10 active;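 active = activation factor of at least 2 at 5 µM in the primary screen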;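 note: 0 = wells with 2.5 mM tranylcypromine and 1 = vehicle-only wells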
CYP2C19 inh = blocks human cytochrome P450 2C19. P33261. CYP2C19 Supersomes, luciferin-H EGE luminescence, 30 min. inhibition, % at 5 µM. 21% of 96,000 active. AID 778;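 active = CYP2C19 inhibition above a set limit at 5 µM in the primary screen, cut at about 50% in these data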;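 note: plate controls were negative control wells for no effect and 2.5 mM tranylcypromine positive control for full effect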
sEH act = activators of human soluble epoxide hydrolase; P34913; 0.04% of 91,000 active; AID 717; activation, % at 2 µM; purified human sEH enzymatic activity, activator screen; in the data active = activation above about 37%
* marks the source's active call; other numbers are inactive results; / = no result shown.

SMILES	CYP2C9 inh	CYP2C9 activ	sEH inh	CYP2C19 act	CYP2C19 inh	sEH act
Cc1ccc(CNCc2ccccc2Cl)cc1	21	0.8	-6	0	99*	6
CCOC(=O)CCc1c(C)n(CC)c2cc(-c3ccccc3OC)nn2c1=O	3	1	-10	1	3	10
COc1ccc2[nH]c3c(NCc4ccco4)ncnc3c2c1	46	0.5	1	0.8	20	0
COc1ccc(N2C(=O)C3CCCN3C2c2ccc(Cl)cc2)cc1 (stereo not given)	16	0.8	6	0.9	7	-7
CCCCC(CCC(=O)O)(C(=O)OCC)c1csc(N)n1 (stereo not given)	-1	1	3	0.9	6	-3
COc1cccc(C2NC(=O)c3sc(=S)n(-c4ccccc4)c3N2)c1 (stereo not given)	88*	0.1	-1	0.4	57*	-4
COc1ccc(C2C(C#N)=C(N)OC3=C2C(=O)CC(C)(C)C3)c(OC)c1OC (stereo not given)	71*	0.3	/	0.6	40	/
O=C(C1CC1)N1CCN=C1SCc1ccccc1Cl	27	0.7	2	0	98*	-3
CCCn1cc(SCC(=O)NCc2ccco2)c2ccccc21	-79	1.8	-7	0.5	52*	10
CC1CN(c2nc3c(c(=O)n(Cc4ccc(Cl)cc4)c(=O)n3C)n2C)CC(C)O1 (stereo not given)	14	0.9	/	0.9	13	/
CCc1ccc2[nH]c(=O)c(CN(Cc3ccccc3OC)C(=O)Nc3ccccc3OC)cc2c1	93*	0.1	6	1.3	-28	-8
O=S1(=O)N=C(Nc2ccc(O)c(CN3CCCCC3)c2)c2ccccc21	-18	1.2	/	1.2	-16	/
Cc1cccc(S(=O)(=O)Nc2cccc3c2C(=O)c2ccccc2-3)c1	59*	0.4	3	1	-1	-1
COc1ccc(S(=O)(=O)/N=C2/NC(=O)/C(=C\c3cc(OC)c(OC)cc3[N+](=O)[O-])S2)cc1	100*	0	-1	0.9	14	2
CNC(=O)CN(c1ccc2c(c1)OCCO2)S(C)(=O)=O	-33	1.3	-3	1.1	-6	5
COc1ccc(C(=O)Nn2cnc3scc(-c4cccs4)c3c2=O)c(O)c1	/	/	8	/	/	-7
CO/N=C/c1ccc(Sc2ccccc2)c([N+](=O)[O-])c1	74*	0.3	11	0.8	16	-10
O=C(NCC1CCCO1)c1sc(=S)n2c1[nH]c(=O)c1ccc(C(=O)N3CCCCC3)cc12 (stereo not given)	86*	0.1	/	0.9	9	/
Cc1cc(N2CCOCC2)nc(SCC(=O)c2ccccc2)n1	45	0.6	/	0.4	56*	/
COC(=O)c1[nH]c2c(c1C)C(=O)CC(c1ccccc1)C2 (stereo not given)	71*	0.3	-8	0.5	53*	9
CC1(C)CC(=O)C=C(Nc2ccc(C(=O)O)cc2)C1	/	/	-7	/	/	4
COc1ccccc1CNC(=O)c1cc2sccc2n1C	-5	1	/	0.7	28	/
O=S(=O)(CCc1ccccc1)N1CCOCC1	-3	1	/	0.3	70*	/
COc1ccccc1Nc1nc(-c2sc(NC(=O)c3cccc(Cl)c3)nc2C)cs1	49	0.5	38	0.7	28	-34
N#Cc1ccc(CSc2nnc(-c3cccc(S(=O)(=O)N4CCCCC4)c3)o2)cc1	19	0.8	-15	0.8	20	16
SMILES	CYP2C9 inh	CYP2C9 activ	sEH inh	CYP2C19 act	CYP2C19 inh	sEH act
CCC(=O)N1CCN(c2ccc(Cl)cc2NC(=O)c2ccc(Br)o2)CC1	/	/	-11	/	/	15
Cc1cc(C)n2cc(CSc3nnnn3-c3ccccc3C)nc2n1	-174	2.7*	-9	0.6	35	10
c1ccc(C(c2nnnn2Cc2ccco2)N2CCN(c3nc4ccccc4s3)CC2)cc1 (stereo not given)	/	/	-1	/	/	5
O=C1[C@@H]2[C@H](C(=O)N1Cc1ccco1)[C@H]1C=C[C@@H]2C1	19	0.8	5	0.8	22	-5
O=C1C(Cl)=C(N2CCOCC2)C(=O)N1CCc1ccccc1	2	1	11	0.1	88*	-11
CCCC1c2ccc(C)n2CCN1C(=O)Nc1ccc(F)cc1 (stereo not given)	15	0.8	12	0.8	23	-14
Cc1ccc2oc(=O)n(CCOc3ccccc3Cl)c2c1	-8	1.1	10	1.1	-5	-8
O=C(CCc1ccc(S(=O)(=O)N2CCOCC2)cc1)OCc1nc2ccccc2s1	25	0.7	8	1	-1	-5
CCCN(CCC)CC(=O)Nc1cccc2c1OCO2	34	0.7	-6	0.6	38	4
CCOC(=O)C(C)Sc1nnc(-c2ccccc2O)n1Cc1ccccc1 (stereo not given)	31	0.7	-5	0.7	31	7
COc1ccc(-c2noc(CCCC(=O)NCc3ccco3)n2)cc1OC	13	0.9	/	0.9	13	/
Cn1cc(Cl)c(C(=O)Nc2nc3ccccc3s2)n1	-6	1.1	-7	0.5	54*	5
CCN(CC)C(=O)CSc1ccccc1N	23	0.8	-16	0.5	49	16
CCOc1ccc(OCCSc2nnnn2-c2ccccc2)cc1	50*	0.5	0	0.7	31	2
O=C(C1CCN(S(=O)(=O)c2cccc3cccnc23)CC1)N1CCN(c2ccc(Cl)cc2)CC1	-132	2.3*	-14	0.1	85*	16
O=C(Nc1ccc(N2CCN(C(=O)c3ccccc3)CC2)c(Cl)c1)c1ccc(Br)o1	51*	0.5	66	0.6	37	-66
Cc1ccc(CNC(=O)C2CCN(S(=O)(=O)c3c(C)noc3/C=C/c3ccco3)CC2)cc1	57*	0.4	8	0.9	14	-4
CCOC(=O)C1CCN(c2c(NCc3ccc(C(=O)NC4CCCC4)cc3)c(=O)c2=O)CC1	61*	0.4	-2	0.9	7	1
O=S(=O)(NCc1cn2ccsc2n1)c1ccc2c(c1)OCCO2	-64	1.6	5	0.1	87*	-1
Cc1ccc(CC(NC(=O)c2ccccc2)C(=O)NCC(=O)O)cc1 (stereo not given)	-23	1.2	1	1	-5	1
O=C(CCN1c2ccccc2Sc2ccccc21)OCc1nnc(-c2ccccc2)o1	95*	0	/	0	96*	/
Cc1ccc(NC(=O)CN(C)S(=O)(=O)c2cccc3nsnc23)cc1C	78*	0.2	-2	0.7	35	2
COC(=O)C1=C(C)NC2=C(C(=O)CCC2)C1c1coc2ccccc2c1=O (stereo not given)	10	0.9	/	0.6	39	/

Assay outcomes deposited in PubChem BioAssay by several laboratories.
